# Experimental data as given in PubChem BioAssay (NCI).
# Where “and” joins values, the source holds several entries; their conditions need not be identical. Equal entries are not always repeated. The panel holds about 83,000 compounds, 20% with a hit somewhere; the sample as a whole holds those more often.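 Step 1: grow cells in 96-well plates. Step 2: add test compound at a single concentration. Step 3: incubate 48 h. Step 4: record percent growth.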 Values without a mark were called inactive. Calls of active or inactive are those of the source. The calls were made as follows: active = growth percent below 10; inactive = the rest. Where a SMILES comes first, the peptide text is derived from it.
# Tests used:
# Assay in all cases: NCI-60 one-dose screen, 48 h (100 = growth as untreated, 0 = no growth, -100 = all killed)
# T-47D breast = conditions: 10 µM unless noted
# BT-549 breast = conditions: 10 µM unless noted
# MCF7 breast = system: MCF7 breast
# HCT-116 colon = conditions: 10 µM unless noted
# HCC-2998 colon = conditions: 10 µM unless noted
# KM12 colon = conditions: 10 µM unless noted
# MDA-MB-435 melanoma = conditions: 10 µM unless noted
# SW-620 colon = conditions: 10 µM unless noted
SMILES,growth (T-47D breast),growth (BT-549 breast),growth (MCF7 breast; 10 µM unless noted),growth (HCT-116 colon),growth (HCC-2998 colon),growth (KM12 colon),growth (MDA-MB-435 melanoma),growth (SW-620 colon),growth (MCF7 breast; 10 µM),growth (MCF7 breast; 100 µM)
Nc1ncnc2c1ncn2C1OC(COP(=O)(O)O)C(O)C1O (centres undefined),123%,113%,101%,108%,104%,111%,–,–,–,–
CC(C)C(C)(C)c1ccc(O)cc1,101%,110%,109%,105%,114%,107%,106%,101%,–,–
COc1ccc(Nc2ccc3ccccc3c2)cc1,65.6%,94.7%,58.1%,79%,–,46.7%,22.1%,72.1%,–,–
CC1(C)COC(=S)N1,99.9%,102%,105%,105%,106%,112%,101%,109%,–,–
N#CC(C#N)N=Nc1ccc(Cl)cc1,-0.279% (active),77.1%,27.3%,16.9%,75.3%,85.9%,79.6%,15%,–,–
CCCCCCCCCCNC(=O)CI,–,-87% (active),10.7%,-28.3% (active),98.4%,55.3%,9.57% (active),-33.9% (active),–,–
C/C(=C\c1ccccc1)c1ccccn1,–,110%,68.4%,101%,117%,95.5%,118%,105%,–,–
COc1ccc2cc1Oc1ccc(cc1)C[C@H]1c3cc(c(OC)cc3CCN1C)Oc1c(OC)c(OC)cc3c1[C@H](C2)N(C)CC3,–,28.5%,–,14%,0.135% (active),15.6%,24.7%,40.1%,52.7%,98.3% and 67.5%
CC(=O)OCC1OC(OC(C)=O)C(OC(C)=O)C(OC(C)=O)C1OC(C)=O (centres undefined),97.7% and 101%,96.3% and 103%,99.8% and 91.9%,103%,111% and 101%,109% and 100%,105% and 107%,102% and 105%,–,–
Nc1nc(N)c2[nH]cnc2n1,59.1%,96.8%,54.2%,90.5%,86%,107%,84.5%,85.9%,–,–
NC(=O)NCCCC(N)C(=O)O (centres undefined),88.4%,95.7%,101%,104%,110%,101%,107%,107%,–,–
Nc1ccc2c(O)cc(S(=O)(=O)O)cc2c1,85.5% and 101%,94.9% and 119%,95% and 96.6%,93.8% and 94%,88.6% and 107%,120% and 103%,104% and 113%,94.3% and 95.3%,–,–
O=C1c2c(O)ccc(O)c2C(=O)c2c(NCCNCCO)ccc(NCCNCCO)c21,-24% (active) and -46.9% (active),-46.2% (active) and -85.9% (active),-42% (active),-20.2% (active) and -44.9% (active),-88.5% (active),-11.4% (active) and -25.6% (active),-89.9% (active) and -94.9% (active),-30.8% (active) and -81.8% (active),–,–
Oc1ccc(Cc2ccccc2Cl)c(O)c1,83.9%,99.2%,119%,96.6%,91.3%,–,107%,97.1%,–,–
c1ccc(CNCCNCc2ccccc2)cc1,103%,107%,93.4%,103%,116%,120%,106%,107%,–,–
OC1COC(OCc2ccccc2)C(O)C1O (centres undefined),89%,105%,96%,99.6%,–,105%,104%,109%,–,–
CCOC(=O)c1c(C)cc(=O)oc1C,102%,97.3%,97.1%,95.4%,103%,110%,–,110%,–,–
O=C(O)/C=C\C(=O)Nc1cccc2ccccc12,120% and 107%,84.4% and 91.7%,97.3% and 101%,103% and 101%,118% and 96.8%,89.8% and 106%,113% and 103%,99.5% and 106%,–,–
CC(C)NC(=O)N/C=C(\C#N)C(N)=O,–,92.1%,102%,90.9%,97.5%,92.7%,92.6%,93.4%,–,–
CC[C@H](CC[C@@H](C)[C@H]1CC[C@H]2[C@@H]3CC=C4C[C@@H](O)CC[C@]4(C)[C@H]3CC[C@]12C)C(C)C,97.2% and 105%,100%,107% and 89.8%,94.6% and 105%,108%,106% and 98.6%,97.4% and 99.4%,110% and 104%,–,–
O=c1n(CC2CO2)c(=O)n(CC2CO2)c(=O)n1CC1CO1 (centres undefined),53.5%,77.1%,42.5%,73.9%,94.8%,90.3%,82.9%,75.5%,–,–
Cc1ccc(S(=O)(=O)c2ccccc2)cc1,49.7%,36.6%,20.9%,18.8%,51.6%,25.5%,-49.8% (active),11.6%,–,–
COc1cc(C(O)C2C(=O)OCC2C2(c3ccc4c(c3)OCO4)SCCCS2)cc(OC)c1OC (centres undefined),107%,102%,97.6%,91.7%,98.5%,96.2%,101%,102%,–,–
O=C(/C=C/c1ccccc1)c1ccccc1,64.6%,126%,-2.52% (active),6.71% (active),120%,33.3%,76.6%,86.6%,–,–
O=CN1CCCCC1,–,97.3%,97.6%,104%,105%,100%,107%,102%,–,–
Cc1cc(-c2ccc(N=Nc3ccc4c(S(=O)(=O)O)cc(S(=O)(=O)O)c(N)c4c3O)c(C)c2)ccc1N=Nc1ccc2c(S(=O)(=O)O)cc(S(=O)(=O)O)c(N)c2c1O,93.1%,86.1%,103%,85.8%,117%,94.7%,98.5%,110%,–,–
COc1ccc(N/C=C/C2=[N+](C)c3ccccc3C2(C)C)c(OC)c1,89.5%,89.3%,87.7%,88.8%,98.4%,103%,95%,92.7%,–,–
NC(Cc1ccccc1)C(=O)NC(Cc1ccccc1)C(=O)O (stereo not drawn) (H-Phe-Phe-OH; configuration not given here),89.3% and 91.7%,108% and 106%,98.9% and 94.3%,103% and 100%,112%,105% and 107%,109% and 99.7%,102% and 108%,–,–
